This note sets out measurements from PubChem BioAssay AID463173 (ICCB-Longwood Screening Facility, Harvard Medical School, 2010).

Screen size: about 52,000 compounds; about 1,700 (3.3%) were called active. Cut-off read from the data, not from the text of the source: active = survival mostly below about 52% (no sharp cut-off); inactive = mostly above about 56%. Many of the other results were omitted from the sample, so actives are more common in it than they were.

This experiment concerns Wild type. As to the kind of experiment: growth inhibition of S. aureus wild type versus tarO mutant, primary screen, teichoic acid synthesis inhibitors, RN4220, OD600 (AID 463173). The conditions noted are these: S. aureus RN4220 wild type/DeltatarO growth, OD600, 18 h, active compounds read low, screened at 18.75 µg/mL (by protocol).
`COc1ccc2c(Sc3ccccc3)c(C(=O)NCc3ccc(OC(C)C)cc3)[nH]c2c1`: the survival was 125% (inactive).
Take `Cc1ccc2nc(Cl)c3cc(C(=O)NC4CCCCC4)sc3c2c1`: the survival is 76% (inactive).
In the case of `Cc1ccc(Cl)cc1N1CCN(S(=O)(=O)c2ccc3c(c2)CC(=O)N3C)CC1` it was 113% (inactive); in that of `Nc1ccc(N2CCOCC2)c(N)c1`, 113% (inactive).
As for `COc1ccc(CCC(=O)NCc2ccc3c(c2)CCN3C(=O)c2ccc(Cl)cc2)cc1`, the survival is 80% (inactive).
The same measure for `COc1ccccc1C(=O)N(Cc1nc(-c2cccc(C)c2)no1)C(C)C`: 56% (inactive); for `CN(C)CCN(Cc1ccco1)C(=O)c1cc2c(s1)-c1ccccc1OC2`: 70% (inactive).
For the compound `CCOC(=O)c1cc(-c2ccc(OC)cc2)nn1Cc1ccccc1`, the survival is 10% (active).
The same measure for `CC(=O)N1CCc2c(sc3c2c(=O)n(CCc2ccccc2)c(=O)n3Cc2ccc(Cl)cc2)C1`: 65% (inactive).
The same measure for `Cc1oc2ncn(CC(C)C)c(=O)c2c1C(=O)Nc1cccc(C(F)(F)F)c1`: -3% (active); for `CCc1cccc(-n2c(C)nc3c(cnn3-c3ccc(C)c(C)c3)c2=O)c1`: 2% (active).
Regarding `COc1ccc(C)cc1NC(=O)CN1C(=O)CCc2cc(S(=O)(=O)N3CCOCC3)ccc21`, the survival is 128% (inactive).
Regarding `O=C(N/N=C1/SCC(=O)N1Cc1ccco1)c1ccccc1F`, the survival was 97% (inactive).
The same measure for `C=Cc1ccc(Cn2c(C(=O)O)c(CNCc3ccc(F)cc3)c3ccc(C)cc32)cc1`: 68% (inactive); for `CCc1ccc(-n2nc(C)c3c(C(=O)Nc4ccc(Cl)cc4)cc(C)nc32)cc1`: 53% (inactive).
In the case of `CCOC(=O)C1(C)C=C(Nc2cccc(C)c2)C(=O)N1c1ccccc1` (centres undefined) it was 51% (inactive); in that of `COc1ccc(-c2ccc(/C=N/NC(N)=O)o2)cc1`, 114% (inactive).
In the case of `Cc1ccc(CN(C(=O)COc2cc(C)c(Cl)c(C)c2)c2ccccn2)o1` it was 78% (inactive); in that of `O=C(COCc1cc(-c2ccco2)on1)Nc1cccc(Cl)c1Cl`, 0% (active); in that of `Clc1ccc2[nH]c3nc4ccccc4nc3c2c1`, 104% (inactive).
In the case of `O=C(Nc1cccs1)Nc1cc(C(F)(F)F)ccc1Cl`, the survival was 26% (inactive).
In the case of `COCCNC(=O)c1ccc2c(=O)n(CCc3ccccc3)c(SCC(=O)CC(=O)OC)nc2c1` it was 78% (inactive); in that of `Oc1cccc(-c2nc(-c3cccs3)c(-c3cccs3)[nH]2)c1`, 3% (active); in that of `COc1ccc(NC(=O)CSc2ncc3c(n2)-c2ccccc2N(Cc2ccc(C)cc2)S3(=O)=O)cc1Cl`, 134% (inactive).
The same measure for `CCN(CC)c1cc2c(cc1F)c(=O)c(S(=O)(=O)c1cccc(C)c1)cn2C`: 112% (inactive).
Take `CCCNC(=O)c1cnc2c(-c3ccc(OCC)c(OCC)c3)c(C)nn2c1-c1ccccc1`: the survival is 76% (inactive).
Turning to `Cc1n[nH]c(C)c1N1C(=O)c2cccc3c(N4CCCCC4)ccc(c23)C1=O`, the survival was 116% (inactive).
In the case of `COc1ccc(NC(=O)c2cc3c(=O)n(Cc4cccs4)ccc3nc2C)cc1` it was 59% (inactive).
In the case of `Cc1ccc(CCNC(=O)c2sc3ncccc3c2-n2c(C)ccc2C)cc1` it was 75% (inactive); in that of `CCN(C(=O)c1sc2cc(OC)ccc2c1Cl)c1ccccc1`, -9% (active).
The same measure for `CCCSCCCNC(=O)c1ccc2c(c1)sc1nc(-c3ccc(OCC)cc3)cn12`: 85% (inactive).
`Cc1ccc(C)c(S(=O)(=O)NCC(c2ccc(N(C)C)cc2)N2CCOCC2)c1` (centres undefined): the survival was 73% (inactive).
As to `CC(C)(C)OC(=O)N1CCC(c2c(C(=O)N3CCN(c4ccccn4)CC3)cnn2-c2ccc(F)cc2F)CC1`, the survival is 71% (inactive).
In the case of `CCc1ccc(C(=O)CC2(O)C(=O)N(CCc3ccccc3)c3ccc(Br)cc32)cc1` (centres undefined) it was 36% (inactive); in that of `O=C(CSc1n[nH]c(-c2ccc(F)cc2)n1)NCCc1ccccc1`, 120% (inactive); in that of `COc1ccccc1C1c2c(-c3ccc(Cl)cc3)n[nH]c2C(=O)N1c1ccc(C)cc1` (centres undefined), 85% (inactive).
With `CCC(C(=O)NCCc1ccc(Cl)cc1)n1ccc2cc(S(=O)(=O)N3CCCCC3)ccc21` (centres undefined), the survival was 101% (inactive).
Regarding `O=C(CC(c1cccs1)N1Cc2ccccc2C1=O)Nc1ccc(Cl)cc1` (centres undefined), the survival is 129% (inactive).
Turning to `Cc1nn(C)c2c1c(C(F)(F)F)cc(=O)n2CC(=O)N1CCCCC1`, the survival was 67% (inactive).
On to `Cc1ccc(NS(=O)(=O)c2ccc3[nH]c4c(c3c2)CCCCCC4)cc1Cl`, for which the survival is 71% (inactive).
Turning to `COc1ccc2[nH]c(=O)c(CN(C(=O)Nc3ccccc3)C3CCCC3)cc2c1`, the survival is 103% (inactive).
In the case of `COC(=O)c1c(NC(=O)c2cccs2)sc2c1C(C(=O)OC)CC2` (centres undefined) it was 104% (inactive); in that of `CC(C)CCNC(=O)CCCN1C(=O)c2ccccc2Sc2ncccc21`, 85% (inactive).
The same measure for `Cc1cccc(C)c1OCCCCn1c(C2CC(=O)N(c3ccc(F)cc3)C2)nc2ccccc21` (centres undefined): 34% (inactive); for `COc1ccccc1CNC(=O)c1ccc(Cn2c(SCc3ccccc3)nc3cccnc32)cc1`: 10% (active).
For the compound `CCCCN(C)CC(O)Cn1cc(/C=C/C(=O)c2ccc(OCC)cc2)c2ccccc21` (centres undefined), the survival was 21% (active).
Regarding `Cc1cc2c(cc(C(=O)OC(C(=O)NCC3CCCO3)C(C)C)n2C)o1` (centres undefined), the survival is 120% (inactive).
Consider `Cc1ccc(NS(=O)(=O)c2ccc3c(c2)NC(=O)CCS3)cc1C`, for which the survival is 63% (inactive).
Regarding `Cc1cccc(S(=O)(=O)c2cn(Cc3ccccc3)c3cc(N4CCCCC4C)c(F)cc3c2=O)c1` (centres undefined), the survival was 71% (inactive).
In the case of `CCOc1ccc(C(=O)Nc2ccccc2C(=O)OCc2cc(=O)n3nc(C4CC4)sc3n2)cc1`, the survival is 78% (inactive).
For the compound `CC(C)Sc1nc2sc3c(c2c(=O)n1-c1ccccc1)CCCC3`, the survival was -2% (active).
In the case of `COc1ccc2cc3cc(C(=O)NCc4ccc(C)cc4)oc3nc2c1` it was 89% (inactive); in that of `CCOc1ccc(OCC)c(NS(=O)(=O)c2ccc3[nH]c(=O)ccc3c2)c1`, 0% (active); in that of `O=C(NCCc1ccccc1Cl)C1CCN(c2nc3ccccc3nc2C(F)(F)F)CC1`, 10% (active).
